IL-1B inflam inh = qHTS for Inhibitors of Inflammasome Signaling: IL-1-beta AlphaLISA Primary Screen | activity change, % at 57.5 µM | 360,000 compounds, 4.7% hits | THP-1 LPS/ATP IL-1B secretion, AlphaLISA, 16 h; active compounds read low; in the data active = activity change below about -50%; inconclusive = mostly about -30% to -49%
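Secreted IL-1B measured by AlphaLISA bead assay after 16 h compound exposure of THP-1 cells; compounds (final up to 57.5 uM) added 1 h before LPS (250 ng/mL) and ATP (1.25 mM) stimulation; lower signal means less secretion.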
TDP1 cell noCPT = qHTS for Inhibitors of human tyrosyl-DNA phosphodiesterase 1 (TDP1): qHTS in cells in absence of CPT | Potency, µM (series often up to 46.2 µM), usual class: inhibitors | 420,000 compounds, 15% hits | DT40 Tdp1-/- hTDP1 cells, no CPT, ATP luminescence, 48 h | AID 686978, 2013; also: nearly all actives have a fitted effect of over 55% in size
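Luminescent ATP content (CellTiter-Glo) served as the growth readout. Knockout chicken DT40 cells expressing human TDP1 were exposed to compounds without camptothecin for a minimum 48 hr at 37 °C.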
HT1080-NT tox = qHTS for induction of synthetic lethality in tumor cells producing 2HG: qHTS for the HT-1080-NT fibrosarcoma cell line. AID 686970, 2013. 360,000 compounds, 1.6% hits. Potency, µM (series often up to 46.1 µM), usual class: cytotoxic. HT-1080-NT fibrosarcoma viability, CellTiter-Glo ATP luminescence, 48 h;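 also: NT is the 2HG producing partner of a matched IDH1 knockdown line; nearly all actives have a fitted effect of over 55% in size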
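Fibrosarcoma NT cells, 750 per well in 5% FBS RPMI, were exposed to compound for 48 hours. Viability: CellTiter-Glo luminescence.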
TDP1 cell CPT = qHTS for Inhibitors of human tyrosyl-DNA phosphodiesterase 1 (TDP1): qHTS in cells in presence of CPT. chicken DT40 Tdp1-/-;hTDP1 cells + 20 nM CPT, ATP luminescence, 48 h. Potency, µM (titrated, usually from 46.2 µM), most hits filed as inhibitors. 420,000 compounds, 12% hits. AID 686979, 2013; also: nearly all actives have a fitted effect of over 55% in size
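Chicken DT40 Tdp1-/- cells stably complemented with human TDP1 were seeded at 400 cells/well in medium containing 20 nM camptothecin, exposed to pin-transferred compounds, and grown at 37 °C for at least 48 hr. Viability was read as ATP luminescence.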
12-LOX inh = Primary qHTS assay for inhibitors of human arachidonate 12S-lipoxygenase (ALOX12): Round 2; purified 12hLO, xylenol orange hydroperoxide absorbance; Potency, µM (doses to about 108 µM), usual class: inhibitors; 580,000 compounds, 1.1% hits; AID 1671190, 2021
Target sequence (P18054 whole entry, looked up): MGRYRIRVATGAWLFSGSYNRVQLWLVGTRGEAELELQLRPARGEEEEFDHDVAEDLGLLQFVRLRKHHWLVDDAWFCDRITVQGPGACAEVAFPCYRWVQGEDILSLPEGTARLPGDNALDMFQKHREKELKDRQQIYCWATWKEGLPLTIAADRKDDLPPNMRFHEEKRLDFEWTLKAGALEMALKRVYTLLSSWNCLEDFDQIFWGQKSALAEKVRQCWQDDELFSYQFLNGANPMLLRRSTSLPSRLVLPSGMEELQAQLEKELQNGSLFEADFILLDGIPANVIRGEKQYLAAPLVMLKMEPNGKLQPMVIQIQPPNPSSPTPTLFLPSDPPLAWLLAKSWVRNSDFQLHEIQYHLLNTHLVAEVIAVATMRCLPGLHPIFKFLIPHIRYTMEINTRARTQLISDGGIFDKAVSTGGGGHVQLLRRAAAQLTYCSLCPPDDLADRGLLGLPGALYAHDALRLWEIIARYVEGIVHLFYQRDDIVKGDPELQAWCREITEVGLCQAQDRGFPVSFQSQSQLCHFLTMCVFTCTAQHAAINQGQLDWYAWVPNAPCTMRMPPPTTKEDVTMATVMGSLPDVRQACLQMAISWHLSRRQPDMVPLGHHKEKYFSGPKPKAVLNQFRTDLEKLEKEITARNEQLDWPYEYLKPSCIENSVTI
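Hydroperoxide product was detected by ferrous iron/xylenol orange as the 573 to 405 nm absorbance ratio. Arachidonic acid at 40 uM (final) was turned over for 30 min at room temperature by 150 nM human 12hLO, pH 7.0 Hepes buffer, after 15 min compound preincubation.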
HT1080 IDH1KD tx = qHTS for induction of synthetic lethality in tumor cells producing 2HG: qHTS for the HT-1080-IDH1KD cell line; Potency, µM (series often up to 46.1 µM), hits mostly cytotoxic; HT-1080 IDH1 knockdown viability, ATP luminescence, 48 h; 360,000 compounds, 2% hits
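Cytotoxicity counter-line: IDH1KD HT-1080, 48 h, CellTiter-Glo. Curves classed by r2, magnitude and activity.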
Hits are given with their value; n = inactive; u = inconclusive; x = no result given; [ ] = dose if it differs, or a comment. Many of the other results were omitted from the sample, so hits are more common in it than they were. Unless noted, calls follow the shape of the dose curve; as a rule, active = well fitted curve in the direction sought with a large enough effect; inconclusive = small, poorly fitted or top-dose-only effect, or another doubt; inactive = no such curve, though single readings can be large; an effect the other way counts as inactive or inconclusive.

SMILES	IL-1B inflam inh	TDP1 cell noCPT	HT1080-NT tox	TDP1 cell CPT	12-LOX inh	HT1080 IDH1KD tx
CC(C)NC(=O)CCSc1nc(-c2ccc3c(c2)OCO3)cc(C(F)(F)F)n1	x	8.2µM	x	13µM	n	x
COC(=O)c1c(C)[nH]c(-c2csc(NC3CC3)n2)c1C	x	x	x	x	31.6µM	x
O=C(Nc1ccc(C(F)(F)F)cc1[N+](=O)[O-])O[C@H]1[C@H](Cc2ccccc2)NS(=O)(=O)[C@H]2C[C@@H]3C=C[C@]12O3	-50	16µM	n	21µM	n	n
Cc1ccc(CNc2nc3cc(-c4ccccc4)sc3c(=O)n2C)c(C)c1	n	n	n	16µM	n	n
CC(=O)Nc1ccc(S(=O)(=O)NCc2ccc3c(c2)cc(C)n3C)cc1	n	u	n	n	u	n
COc1ccc(CNC(=O)c2ncoc2-c2cccc(Cl)c2)cc1OC	x	x	x	x	n	x
CNC(=O)c1ccc(CNC(=O)C2CCCC2)cc1	x	x	x	x	n	x
CCCCCN=Cc1c(C)[nH]n(-c2nc3ccccc3s2)c1=O	n	4.6µM	11µM	2.1µM	n	5µM
CCOc1cc(C(=O)Nc2ccc(NC(=O)c3cc4ccccc4o3)c(OC)c2)cc(OCC)c1OCC	x	u	x	u	n	x
Cc1oc2ccn(Cc3ccc(F)cc3)c(=O)c2c1C(=O)N1CCN(c2ccccn2)CC1	x	x	x	x	n	x
CNC(=S)N/N=C/c1cn(Cc2c(F)cccc2Cl)c2ccccc12	n	12µM	n	u	25µM	n
Cc1ccc(-c2ccc(/C=N\NC(=O)c3cc4c(ccc5ccccc54)o3)o2)cc1[N+](=O)[O-]	n	9.2µM	u	10µM	n	n
CCn1c2ccccc2c2cc(NC(=O)CSc3nnc(-c4ccccc4)o3)ccc21	u	21µM	u	9.2µM	n	21µM
Cc1ccc(C(=O)n2c(-c3ccccc3)cnc2SCC(=O)Nc2ccccc2)cc1	n	u	n	n	n	n
Cc1cc(OC(C)C(=O)N2CCN(c3ccccc3)CC2)c2c(C)c(C)c(=O)oc2c1 (centres undefined)	n	29µM	n	u	n	n
CCc1nnc(N/N=C/c2cc(C)c(C)cc2C)n1N	n	u	n	n	n	u
Cc1ccccc1-c1ccc2ncnc(N3CCN(C)CC3)c2c1	x	16.4µM	x	u	n	x
CCNC(=O)N(C1CC1)C1CCOC2(CCN(C(=O)NCc3ccc(C)cc3)CC2)C1 (centres undefined)	x	x	x	x	n	x
Cc1ccc(C(=O)N2CCc3cc(CNC(=O)CSc4ccccc4)ccc32)cc1	x	15µM	x	15µM	n	x
COC/C=C/C1=CC2=CC(=O)C(C)(OC(=O)C3CCCC3)C(=O)C2=CO1 (centres undefined)	n	u	n	u	22µM	n
Cc1noc(C2CC3(CCN(C(=O)C4CC4)CC3)CN2C)n1 (centres undefined)	x	x	x	x	n	x
CC(/C=C/c1ccccc1)=N/O	n	n	n	n	n	n
CCOc1ccc(-c2cc(C(=O)N3CCN(c4cc(Cl)ccc4C)CC3)c3ccccc3n2)cc1	x	n	x	n	n	x
CC(C)C(=O)NCC(=O)O	x	x	x	x	n	x
Cc1ccc(C)c(NC(=O)C(Sc2ccc(S(=O)(=O)N3CCOCC3)cn2)c2ccccc2)c1 (centres undefined)	x	x	x	x	n	x
SMILES	IL-1B inflam inh	TDP1 cell noCPT	HT1080-NT tox	TDP1 cell CPT	12-LOX inh	HT1080 IDH1KD tx
CCOC(=O)C(=O)c1csc(NC(=O)COc2ccc(N(C)S(=O)(=O)c3ccc(F)cc3)cc2)n1	n	n	n	n	n	n
O=[N+]([O-])c1c(Nc2cccc(Cl)c2Cl)cc(Cl)c2nonc12	x	x	x	x	15.8µM	x
Cc1ccc(CN(C)C(=O)C2CCN(c3ccc(C(F)(F)F)cn3)CC2)c(C)c1	x	x	x	x	n	x
O=C(Nc1nc2ccccc2[nH]1)c1ccc(F)cc1	n	u	n[9.24 µM]	n	n	u
Cc1cc(NC(=O)CSc2nc3sc(C)c(C)c3c(=O)n2C2CCCC2)no1	n	n	n	9.2µM	n	n
COc1ccc(C2c3ccc(O)cc3Oc3ncn4nc(-c5ccccn5)nc4c32)cc1OC (centres undefined)	n	18µM	n	23µM	n	n
c1ccc(C2c3[nH]c4ccccc4c3CCN2Cc2cccn2-c2ccccn2)nc1 (centres undefined)	n	u	n	u	n	n
Cc1ccc(OCc2n[nH]c(=S)n2N)cc1C	n	n	n	n	u	n
OCC1(Cc2ccccc2)CCN(C2CCN(c3ccccc3F)CC2)CC1	-85	23µM	n	u	n	n
COc1cccc(-c2cc3nc(NCc4cccnc4)n(C)c(=O)c3s2)c1	n	u	n	u	n	n
COC[C@@H]1CN(C(=O)c2occc2C)C[C@H]1c1ccncc1	x	x	x	x	n	x
S=C(NCc1ccccc1)Nc1cccc2ccccc12	n	18µM	n	18µM	45µM	n
c1ccc(-c2ccccc2OCCOCCN2CCc3ccccc3C2)cc1	-75.1	11.6µM	u	u	n	u
CC(C)N1CCc2c(sc(NC(=O)c3nc4ccccc4s3)c2C(N)=O)C1	n	21µM	u	13µM	n	n
Cc1nc(CC2CCN(C(=O)c3ccccc3)CC2)n[nH]1	x	x	x	x	n	x
CC[N+]1=C(C)C(C)(C)c2cc(C)ccc21	n	1.6µM	u	8.2µM	u	5.2µM
CCOc1ccc(S(=O)(=O)N2CCC(C(=O)N3CCc4ccccc4C3)CC2)cc1	n	15µM	n	u	n	n
CN(C)c1ccc(N=Cc2nc(-c3ccccc3)oc2OC(=O)c2cccc(Cl)c2)cc1	n	u	n	u	n	n
CCc1ccc(S(=O)(=O)N2CCC(n3cnnc3COC)CC2)cc1	x	x	x	x	n	x
Cc1cc2n(CC(O)COc3ccc(-c4ccccc4)cc3)c(=O)c3ccccc3n2n1 (centres undefined)	x	x	x	x	n	x
CCOCCCNC(=O)C(NC(=O)C1CCC(CC)CC1)C(C)C (centres undefined)	x	x	x	x	n	x
Cc1cccc(NCc2cc(Cl)cc(Cl)c2O)n1	-51	n	u	n	n	n[9.24 µM]
CCOCCCNC(=O)C1CCCC(C(=O)NCCCOCC)C1 (centres undefined)	x	x	x	x	n	x
CCn1nccc1C(=O)N1CCCC(c2nnnn2-c2ccccc2)C1 (centres undefined)	x	x	x	x	n	x

Screens as filed in PubChem BioAssay.
